From PubChem
Granule exo inh = LAMP-1 surface exposure blockers, TALL-104 cells – cell-based, flow cytometry, MLPCN library, primary screen | 0.66% of 360,000 active | AID 651702, 2012 | TALL-104 LAMP-1 surface exposure; cells stimulated with thapsigargin and PMA | inhibition, % at 10 µM;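 active = inhibition above about 55%, limit read from the data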
ABCB6 inh MLPCN = ABCB6 transporter inhibitors, primary screen, K562-ABCB6 cells, flow cytometry, MLPCN library; 0.19% of 360,000 active; ATP-binding cassette sub-family B member 6 (Homo sapiens), Q9NP58; AID 602162, 2011; fluorescence ratio to DMSO, % at 10 µM; K562-ABCB6 porphyrin accumulation, 1 h; active compounds read low;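 active = fluorescence ratio to DMSO below 75%, the collection mean minus 3 SD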;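 also: signal is porphyrin accumulated inside mitochondria; 100% equals median channel fluorescence of DMSO control wells; lower ratio means ABCB6 inhibition with less porphyrin fluorescence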
PG9 Ab binder = binders of HIV-1 gp120 antibody PG9, primary screen, biochemical, TR-FRET. inhibition, % at 6.7 µM. 0.43% of 360,000 active. TR-FRET gp120-PG9 antibody binding; in the data active = inhibition above about 8.5%
rCAG binder = binders of r(CAG) RNA repeats, primary screen, biochemical, fluorescence | 1.3% of 370,000 active | r(CAG) RNA repeat, TO-PRO-1 dye displacement fluorescence | inhibition, % at 3 µM;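 active = inhibition above the plate cutoff, the mean of all test compounds on that plate plus 3 SD, cut at about 35% in these data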;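 also: 0% = DMSO alone and 100% = 100 µM mitoxantrone as full dye displacement; higher means more dye released from RNA so lower well fluorescence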
ABCB6 blocker 1 = ABCB6 transporter inhibitors, confirmation, K562-ABCB6 cells, flow cytometry, cherry pick 1. 700 tested, under 10 active. K562-ABCB6 porphyrin accumulation, 1 h; active compounds read low. shares compounds with ABCB6 inh MLPCN. ratio response (% of DMSO), % at 10 µM;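 active = repeat-averaged ratio response below 75% of DMSO, the collection mean minus 3 SD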;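 also: median porphyrin fluorescence at 575 nm with 488 nm excitation from mitochondria; lower ratio means less porphyrin signal so ABCB6 inhibition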
Starred values were filed as active, the others as inactive; · = no result given. A selection: hits, their analogues and other compounds. The true share with any hit is near 2.5%.

SMILES	Granule exo inh	ABCB6 inh MLPCN	PG9 Ab binder	rCAG binder	ABCB6 blocker 1
CC(C)c1cc(C(=O)NCc2ccc(F)cc2)c(N)s1	15	·	-1	8	·
COC(=O)Cc1nnn2c1[C@H](C)[C@@H](OC)c1cccc(Cl)c1-2	·	·	1	2	·
CCCc1ccc(OCCNC(C)=O)cc1	-1	68*	-1	-1	102
CC(=O)Nc1ccc(NC(=O)CSc2ncnc3sc(C)c(C)c23)cc1	-9	94	-1	2	·
Cc1cc(C(=O)Nc2ccc(S(=O)(=O)Nc3onc(C)c3C)cc2)cs1	0	98	1	10	·
CC1(C)CC(=O)c2cc(C(=O)NC3CCSC3=O)c(=O)n(-c3ccc(Cl)cc3)c2C1 (configuration not stated)	-12	63*	-1	0	101
O=C(CSc1nnc(-c2ccccc2)n1-c1ccc(Cl)cc1)Nc1ccc(OCc2ccccc2)cc1	·	·	·	6	·
C(=N\Nc1nc(Nc2ccccc2)nc(N2CCOCC2)n1)/c1c[nH]c2ccccc12	·	·	-1	16	·
O=C1C=C(c2ccc(OC(F)(F)F)cc2)C[C@@H](c2ccc(Cl)cc2)C1	1	74*	0	2	98
CC(C)CCNC(=O)CCc1nnc2ccc(N3CCC(C)CC3)nn12	-2	97	0	-10	100
CC1=CC(=C2C(=O)c3ccccc3C2=O)C=C(C)N1Cc1ccco1	-4	66*	-1	7	103
CC1(C(=O)Nc2cccc(OC(F)(F)F)c2)Cc2c(-c3cccc(C(F)(F)F)c3)ccnc2O1 (configuration not stated)	6	97	0	5	·
COC(=O)[C@]12C[C@H](CC(=O)N3CCN(C(=O)C4CC4)CC3)C(=O)N(Cc3cccc4ccccc34)C1=C[C@H](C(C)C)O[C@@H]2C1CC1	·	·	·	8	·
CC(C)N(CCNS(=O)(=O)c1ccc(Cl)cc1)C(C)C	-2	102	2	-1	·
CCN1C(=O)[C@@H]2[C@@H]3CN(S(=O)(=O)c4ccc(C)cc4)[C@@H](c4ccccc4)[C@@H]3C(=O)C[C@@H]2C1=O	-1	100	-3	5	·
COC(=O)c1ccc(NC(=O)COc2ccc(S(=O)(=O)N3CCCCC3)cc2)cc1	1	70*	-2	-2	97
O=C(c1ccco1)N1CCC(c2nc3c(nnn3Cc3ccccc3Cl)c(=O)[nH]2)CC1	9	97	2	2	96
COc1ccc(CN(C)C(C)C(=O)Nc2cccc3ccccc23)cc1 (configuration not stated)	19	100	-1	2	·
O=c1[nH]c(/C=C/c2ccc(Cl)cc2Cl)c([N+](=O)[O-])c(=O)[nH]1	-3	102	2	33	·
COC(=O)C(NC(=O)CCc1nnc2ccc(N3CCC(C)CC3)nn12)C(C)C (configuration not stated)	-1	97	-2	-9	117
CCN(CC)S(=O)(=O)c1ccc(C)c(NS(=O)(=O)c2cc(/C=C/C(=O)O)cc(OC)c2OC)c1	-4	98	0	8	·
COC(=O)COc1cccc(NC(=O)c2ccccc2)c1	2	74*	1	-4	100
CN(CC(=O)Nc1ccc(OC(F)(F)F)cc1)C(=O)/C=C/c1cc2c(cc1[N+](=O)[O-])OCO2	-2	99	1	4	·
CC(C)(C)C(=O)Nc1ccc(C(=O)NNC(=O)c2ccccc2)cc1	-1	95	-2	-3	·
Cc1ccc(C(=O)Nc2c(-c3ccc(Cl)cc3)[nH][nH]c2=O)cc1	1	98	-1	10	·
SMILES	Granule exo inh	ABCB6 inh MLPCN	PG9 Ab binder	rCAG binder	ABCB6 blocker 1
Cc1ccc(S(=O)(=O)N2CCC(C(=O)Nc3nnc(C)s3)CC2)cc1	-2	100	-1	0	·
CCCCCC(O)(c1ccccc1)C(CN1CCOCC1)c1ccccc1 (configuration not stated)	6	72*	0	-7	100
CCCc1ccc(S(=O)(=O)NCc2nnc(SC)n2C)cc1	-11	63*	4	0	97
CC(C)(C(=O)N1CCC1(C)C(=O)NS(=O)(=O)c1cccc(Cl)c1)c1ccccc1 (configuration not stated)	5	98	0	19	101
CN1CCN(c2nc3ccccc3nc2C(C#N)C(=O)OC2CCCCC2)CC1 (configuration not stated)	3	65*	2	-5	99
CN(C)[C@H]1CCN(c2ccc3c(c2)O[C@@H]2CCN(C2)S3(=O)=O)C1	·	·	·	4	·
NS(=O)(=O)c1ccc(N/N=C/c2cn(-c3ccccc3)nc2-c2cccs2)c([N+](=O)[O-])c1	8	80	-1	4	·
CC(C)C[C@H](NC(=O)c1ccco1)C(=O)N1CCC[C@H]1C(=O)NCc1ccccc1	·	·	-1	2	·
N#Cc1ccc(OCCCN2CCC(C(O)(c3ccccc3)c3ccccc3)CC2)cc1	·	·	-1	1	·
COc1ccc(C)cc1NC(=O)COCC(=O)O	2	69*	1	4	101
CC1CCCCN1S(=O)(=O)c1ccc(N(C(=O)c2cnccn2)C(C(=O)NC2CCCC2)c2cccs2)cc1 (configuration not stated)	2	70*	0	3	101
C=CC[C@H](CC(=O)N(CCO)Cc1ccccc1)C(=O)N[C@@H](C)COC(=O)[C@H](CC=C)CC(=O)OC(C)(C)C	1	91	1	-9	·
O=c1cc(CSc2nnnn2-c2ccccc2)nc2nc[nH]n12	0	64*	3	-1	98
CC1(C)Oc2ccc3ccc(=O)oc3c2C[C@H]1O	-3	68*	0	-1	94
O=C(c1cc(-c2ccncc2)nc2ccccc12)N1CCN(c2ccccn2)CC1	1	69*	-1	-6	100
CC1(C)N=C(SCC(=O)Nc2ccccc2)C(c2ccc(Cl)cc2)=N1	-1	87	0	-7	·
CCCc1nc2ccc(NC(=O)c3cccs3)cc2c(=O)n1Cc1ccc(Cl)cc1	-1	73*	-2	3	98
COc1ccccc1C=C(C(=O)c1ccccc1)c1ccccc1	-5	90	-3	1	·
OCCOCCn1c(CCNc2nc(-c3ccc(F)cc3)cs2)nc2cc(C(F)(F)F)ccc21	4	73*	-1	-2	100
O=c1ccn(Cc2ccccc2)c2ccccc12	7	72*	0	0	97
CCN(Cc1ccncc1)C(=O)c1cc(COc2c(F)cccc2F)on1	0	94	1	-8	·
COc1ccc(N(C)C(=O)C2CCN(S(=O)(=O)c3cccc4nonc34)CC2)cc1	16	91	-2	-1	·
